HT1080-NT tox – qHTS for induction of synthetic lethality in tumor cells producing 2HG: qHTS for the HT-1080-NT fibrosarcoma cell line. AID 686970, 2013. HT-1080-NT fibrosarcoma viability, CellTiter-Glo ATP luminescence, 48 h. Potency, µM (series often up to 46.1 µM), hits mostly cytotoxic. 360,000 compounds, 1.6% hits;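 further: NT is the 2HG producing partner of a matched IDH1 knockdown line; nearly all actives have a fitted effect of over 55% in size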
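Viability by CellTiter-Glo luminescence after 48 h compound exposure at 37C of HT-1080-NT cells (750/well, RPMI, 5% FBS). % activity scaled between DMSO wells and medium-only wells, then curve-fitted and categorized by curve class.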
KB-3-1 cytotox – qHTS assay for MDR1-selective chemotherapeutics: Primary screen using the parental adenocarcinoma cell KB-3-1; KB-3-1 viability, CellTiter-Glo ATP luminescence, 72 h; Potency, µM (titrated, usually from 46.1 µM), hits mostly cytotoxic; 400,000 compounds, 1.4% hits; further: nearly all actives have a fitted effect of over 60% in size
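Multi-concentration cytotoxicity screen in KB-3-1 cells grown in DMEM lacking phenol red with 10% FBS. After 72 h at 37 °C with compound, ATP-dependent luminescence was recorded.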
MCF10A rereplic – A quantitative high throughput screen for small molecules that induce DNA re-replication in MCF 10a normal breast cells; 350,000 compounds, 2.9% hits; Potency, µM (top dose mostly 46.1 µM), hits mostly activators; MCF 10A DNA re-replication, Hoechst nuclear intensity, 48 h; further: nearly all actives have a fitted effect of over 50% in size
KB-V1 cytotox – qHTS assay for MDR1-selective chemotherapeutics: Primary screen using the drug-selected MDR subline cells KB-V1. KB-V1 MDR cells viability, CellTiter-Glo, 72 h. Potency, µM (titrated, usually from 46.1 µM), usual class: cytotoxic. 400,000 compounds, 3.4% hits; further: nearly all actives have a fitted effect of over 60% in size
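Drug-selected KB-V1 cells, grown in DMEM lacking phenol red with 10% FBS, receive compound titrations; after three days at 37 degrees C, surviving cell ATP is quantified by CellTiter-Glo luminescence and responses normalized and curve-fitted.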
HT1080 IDH1KD tx – qHTS for induction of synthetic lethality in tumor cells producing 2HG: qHTS for the HT-1080-IDH1KD cell line | 360,000 compounds, 2% hits | Potency, µM (top dose mostly 46.1 µM), actives largely listed as cytotoxic | HT-1080 IDH1 knockdown viability, ATP luminescence, 48 h
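CellTiter-Glo luminescence after 48 h compound exposure at 37 degrees C of IDH1-knockdown HT-1080 cells in 5% FBS RPMI. %Activity scaled between DMSO wells and cell-free media wells, with curves fitted and assigned curve classes.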
SW480 rereplic – A quantitative high throughput screen for small molecules that induce DNA re-replication in SW480 colon adenocarcinoma cells; SW480 DNA re-replication, Hoechst DNA content imaging, 48 h; Potency, µM (doses to about 46.1 µM), actives largely listed as activators; 340,000 compounds, 1.8% hits; AID 624297, 2012; further: nearly all actives have a fitted effect of over 55% in size
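Hoechst fluorescence of nuclei (405 nm excitation, 500-530 nm emission) measured by plate-scanning imager after 48 hr compound exposure at 37 C; re-replication scored as increased number of nuclei with elevated intensity.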
A number is an active result; i = inactive; ? = inconclusive; nt = no result given; [ ] = dose if it differs, or a comment. The list is not random: actives were taken first. Their share in the collection is about 7.9%. The call rests on the fitted dose curve; in most records, active means well fitted curve in the direction sought with a large enough effect; inconclusive means small, poorly fitted or top-dose-only effect, or another doubt; inactive means no such curve, though single readings can be large; an effect the other way counts as inactive or inconclusive.

SMILES	HT1080-NT tox	KB-3-1 cytotox	MCF10A rereplic	KB-V1 cytotox	HT1080 IDH1KD tx	SW480 rereplic
Cc1ccc(NC(=S)NC2CC3CCC(C2)N3Cc2ccco2)cc1C (stereo unspecified)	i	i	i	i	?	i
CCCCn1c(O)c(C(CC)=NCCc2ccccc2)c(=O)[nH]c1=O	i	i	i	?	i	i
CCOP(=O)(C#Cc1ccccc1)C(O)c1ccc(Br)cc1 (stereo unspecified)	i	i	i	i	i	i
CCCCCn1c(=O)c(C(=O)Nc2ncccc2C)c(O)c2ccccc21	18µM	i	i	5.2µM	21µM	?
Cc1cccc(-n2c(/C=C/c3c(C)[nH]c4ccccc34)nc3ccccc3c2=O)c1	nt	i	nt	i	nt	nt
CCOC(=O)c1sc(/N=C/c2c(O)n(-c3cccc(C)c3)c(=O)[nH]c2=O)c(C#N)c1C	i	i	?	21µM	i	i
C=C(CO)CC1CC(O)[C@]2(C)OC3CC4OC5C[C@]6(C)O[C@]7(C)CCC8OC9C[C@]%10(C)OC%11C(C)=CC(=O)OC%11CC%10OC9C[C@@H](C)C8OC7CC6O[C@]5(C)C/C=C\C4OC3CC2O1 (stereo partly specified)	i	?	i	?	i	i
O=C(Cc1ccccc1)OCCN1CCOCC1	i	i	i	i	i	i
CCCC(=O)c1cc(CP(=O)(OCC)OCC)oc1C	i	i	i	i	i	i
Cc1cccc(OCCn2cccc2/C=C2/C(=O)NC(=O)N(Cc3ccco3)C2=O)c1	i	i	?	i	i	i
Cc1ccc(C2(O)CC(C)N(C)CC2C)cc1 (stereo unspecified)	i	i	i	i	i	i
Cc1cc(OCC(=O)NCc2ccncc2)c2c3c(c(=O)oc2c1)CCC3	i	i	i	i	i	i
COc1ccccc1-n1c(O)c(C=NCc2ccc3c(c2)OCO3)c(=O)[nH]c1=O	i	i	i	i	i	i
COC1CCC(OC2CC(C3(C)CCC4(CC(O)C(C)C(C(C)/C=C(\C)C(=O)C(C)CC(C)C(=O)O)O4)O3)OC3(OC(C4OC(O)(CO)C(C)CC4C)CC3C)C2C)OC1C (stereo unspecified)	13µM	?	1.46µM	i	3.66µM	?
Brc1ccccc1	i	i	i	i	i	?
O=C(CCn1c(=O)oc2ccccc21)N1CCN(c2ccccc2Cl)CC1	8.2µM	6.51µM	9.2µM	4.11µM	11.6µM	?
N#Cc1ncc(N=Cc2ccc(N(CCCl)CCCl)cc2)s1	?	?	21µM	i	10µM	?
COc1ccc(Nc2nc(N3CCCC3)nc3ccccc23)c(OC)c1	?	i	18µM	?	11µM	?
Cc1cc(C(=O)OC(C)C(=O)Nc2ccccc2)c(C)n1C1CC1 (stereo unspecified)	i	i	nt	i	i	nt
O=C(c1ccc(Cl)cc1)C1CCCN(Cc2ccc3ncccc3c2)C1 (stereo unspecified)	i	?	?	4.11µM	i	i
CCOC(=O)[C@]12Cc3cc(OC)ccc3[C@H]1N(C)C(=O)c1ccccc12	i	?	nt	?	i	nt
CCOP(=O)(OCC)C(NC(=O)c1ccccc1)=C(Cl)Cl	i	i	i	i	i	?
C[C@@H]1O[C@@H](O[C@H]2C[C@@H](O)[C@]3(CO)[C@H]4[C@H](O)C[C@]5(C)[C@@H](C6COC(=O)C6)CC[C@]5(O)[C@@H]4CC[C@]3(O)C2)[C@H](O)[C@H](O)[C@H]1O (stereo partly specified)	1.84µM	?	?	1.64µM	0.82µM	5.17µM
Cc1ccc(NP(=O)(Oc2ccccc2F)Oc2ccccc2F)cc1	?	i	18.4µM	?	?	?
O=C(c1ccc2c(c1)N(Cc1ccc(F)cc1)CCS2)N1CCC2(CC1)OCCO2	i	i	?	i	i	i
SMILES	HT1080-NT tox	KB-3-1 cytotox	MCF10A rereplic	KB-V1 cytotox	HT1080 IDH1KD tx	SW480 rereplic
COCCNC(=O)c1c(N)n(Cc2ccco2)c2nc3ccccc3nc12	i	i	i	i	?	i
Cc1ccc(S(=O)(=O)Nc2ccc3ncccc3c2[N+](=O)[O-])cc1	i	18µM	?	21µM	i	?
CCN(C(=O)COC(=O)c1cc(C)n(C2CC2)c1C)c1ccccc1	i	i	?	2.6µM	i	i
O=c1[nH]c(=S)n(C2CC2)c(O)c1/C=N/Nc1ccccc1	?	i	?	i	2.3µM	i
COCCNC(=O)c1c(NC(=O)c2ccco2)n(Cc2ccccc2)c2nc3ccccc3nc12	i	i	?	i	i	2.6µM
CCCCCn1c(=O)c(C(=O)Nc2cccc(C)c2)c(O)c2ccccc21	i	?	i	i	i	i
Cc1nc2c(-c3ccccc3)c(C)nn2c(C)c1CCC(=O)N1CCC2(CC1)OCCO2	i	i	i	13µM	i	i
CCCCCCCCN1C(=O)[C@H](CC(=O)NCCCC)C[C@@]2(C(=O)OCC)CCCC=C12	?	?	nt	20.6µM	?	nt
CCC1(C)OC(c2ccccc2)=C/C(=C/C=C2C(=O)NC(=O)NC2=O)O1 (stereo unspecified)	i	i	21µM	i	i	?
CCCCn1c(O)c(C(CC)=Nc2ccc(OC)cc2OC)c(=O)[nH]c1=O	i	?	?	21µM	i	?
Cc1cc(C)c(C)c(/C=C(/C#N)C(N)=S)c1C	?	i	?	i	?	?
CCCCCCCSc1cc(OC)c(CCNC)cc1OC	23µM	?	?	18µM	i[9.24 µM]	?
Cc1ccccc1-n1c(O)c(/C=N/NC(=O)c2ccncc2)c(=O)[nH]c1=O	i	i	i	?	i	i
COc1cc(OC)cc(C(=O)Nc2ccc(Br)cc2C(=O)c2ccccc2)c1	i	i	i	i	i	i
O=C1CCN(C(=O)CCCn2c(=O)oc3ccccc32)CC1	i	i	i	i	i	i
CCOC(=O)c1c(NC(=O)C(c2ccccc2)c2ccccc2)sc2c1C1CCN2CC1	i	?	?	23µM	i	?
CCOC(=O)c1c(C)n(C(C)C)c2ccc(OC(=O)c3ccc(N4C(=O)CCC4=O)cc3)cc12	i	i	i	i	i	i
CCOP(=O)(CCP(=O)(OCC)OCC)OCC.C[CH2][Sn]([Cl])([Cl])[CH2]C	?	?	?	?	4.6µM	?

Screening results: PubChem, National Center for Advancing Translational Sciences (NCATS)
